Test results published in the supplement of paper PMC10981050.
Several values for one entry are separate records, joined by “and”; a condition that tells them apart may be missing. Identical values can stand only once. Counter-ions that a name gives are not always drawn.

How the values were obtained:
Assay in all cases: cell viability relative to vehicle control; higher = less cytotoxic
Settings in all cases: 10 µM
K562 = system: K562
Procedure, shortened: (§1)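 Mutant clones made by CRISPR editing and their isogenic wild-type counterparts, from four leukaemia lines, were exposed to a single 10 µM dose of each library compound for 48 h. The supernatant was then removed and CellTiter-Glo luminescence was read. Viability was reported as percent of the on-plate vehicle control.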

MARIMO = system: MARIMO
Procedure, shortened: as §1

MOLM14 = system: MOLM14
Procedure, shortened: as §1

OCI-AML2 = system: OCI-AML2
Procedure, shortened: as §1

SMILES	cell viability (K562; SRSF2 genotype: SRSF2 P95H/wt)	cell viability (K562; SRSF2 genotype: SRSF2 wt/wt)	cell viability (MARIMO; SRSF2 genotype: SRSF2 P95H/wt)	cell viability (MARIMO; SRSF2 genotype: SRSF2 wt/wt)	cell viability (MOLM14; SRSF2 genotype: SRSF2 P95H/wt)	cell viability (MOLM14; SRSF2 genotype: SRSF2 wt/wt)	cell viability (OCI-AML2; SRSF2 genotype: P95H/wt)	cell viability (OCI-AML2; SRSF2 genotype: wt/wt)
FC(F)c1nc2ccccc2n1-c1nc(N2CCOCC2)nc(N2CCOCC2)n1	71.3% and 77.2%	70%	49.4%	43.4%	32%	32.9%	13.8%	27.2%
C/C=C/c1ccc(OC)cc1 [Trans-Anethole]	107% and 99.3%	97.3%	103%	102%	103%	103%	92%	116%
C[C@@H]1COCCN1c1cc(C2([S@](C)(=N)=O)CC2)nc(-c2cc[nH]c3nccc2-3)n1	15.9% and 23.3%	15.3%	19.2%	20.1%	11.1%	5.99%	10.6%	12%
Cc1ccc(C(=O)c2cc(O)c(O)c([N+](=O)[O-])c2)cc1 [Tolcapone]	107% and 113%	112%	109%	111%	106%	109%	113%	97.3%
Cn1c([N+](=O)[O-])cnc1COC(N)=O [Ronidazole]	95.1% and 89%	92.3%	97.3%	97.3%	96%	99.5%	90.8%	102%
CN(C)CCC=C1c2ccccc2CCc2ccccc21 [Amitriptyline HCl]	83.3% and 90.4%	88.2%	77.1%	83%	79%	89.7%	80.7%	89.2%
COc1ccc(-c2cc(=O)c3c(O)cc(O[C@@H]4O[C@H](CO[C@@H]5O[C@@H](C)[C@H](O)[C@@H](O)[C@H]5O)[C@@H](O)[C@H](O)[C@H]4O)cc3o2)cc1 [Linarin]	107% and 103%	102%	95.8%	101%	111%	102%	103%	98.7%
CCOC(=O)/C=C\C(=O)OCC [Diethylmaleate]	102% and 96.1%	99.8%	97.5%	109%	104%	105%	98.9%	111%
Nc1ccc(Cl)cc1C(=O)C(F)(F)F [4-Chloro-2-(trifluoroacetyl)aniline hydrochl]	106% and 98.3%	112%	101%	99.5%	105%	109%	105%	115%
C[N+]1(C)[C@@H]2C[C@@H](OC(=O)C(O)(c3cccs3)c3cccs3)C[C@H]1[C@@H]1O[C@@H]12 [Tiotropium Bromide hydrate]	106% and 108%	98.9%	102%	107%	105%	104%	98.9%	104%
COc1ccc(-c2ccc3c(N4CCOCC4)nc(N4C[C@@H](C)O[C@@H](C)C4)nc3n2)cc1CO	45.8% and 54.8%	46.6%	60.9%	50.6%	37%	29.8%	33.4%	34.5%
